Drawing on PubChem BioAssay (NCI), this text covers growth for 9 molecules.

Some test systems named below: DU-145 prostate; MALME-3M melanoma; MDA-MB-231 breast; RXF 393 renal; SF-268 CNS; SF-295 CNS; SF-539 CNS; UACC-257 melanoma; HCT-15 colon; HT29 colon; SNB-75 CNS; SNB-19 CNS; U251 CNS; PC-3 prostate; SK-MEL-5 melanoma; UACC-62 melanoma; LOX IMVI melanoma; SK-MEL-28 melanoma; M14 melanoma; K-562 leukemia.
Holding throughout (experiment): NCI-60 one-dose screen, 48 h (100 = growth as untreated, 0 = no growth, -100 = all killed)
Conditions in all cases: 10 µM unless noted

This is part of a sample that, as a whole, favours compounds with a hit. Of some 83,000 tested, about 20% had one in any assay.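 The endpoint reported here, percent growth, reads 100 for growth as untreated, 0 for no net growth and -100 for all cells dead.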 Unmarked numbers belong to inactive results. The source made the active and inactive calls. How the source made its calls: active means growth percent below 10; inactive means the rest.

`Cc1c(C(=O)O)nnn1-c1nccs1`: the growth was 104% in the test with DU-145 prostate; 102% in the test on MALME-3M melanoma; 91.6% in the test on MDA-MB-231 breast; 112% with RXF 393 renal; 102% in the test on SF-268 CNS; 101% in the test on SF-295 CNS. Besides, the growth in the test with SF-539 CNS was 92%; in the test on UACC-257 melanoma, 80.8%; with HCT-15 colon it was 98%; in the test with HT29 colon, 89.7%; in the test on SNB-75 CNS, 81.8%; in the test on SNB-19 CNS, 98.1%. For the same molecule, the growth with U251 CNS is 92.1%; in the test with PC-3 prostate, 89.4%; in the test with SK-MEL-5 melanoma, 99.6%; in the test with UACC-62 melanoma, 96.2%; in the test with LOX IMVI melanoma, 96.7%; with SK-MEL-28 melanoma it was 108%.

On to `N#Cc1cnn2c(-c3ccc(Cl)cc3)nc(NC3CC3)nc12`, for which the growth with DU-145 prostate is 88.8%; in the test with MALME-3M melanoma it was 125%; in the test with MDA-MB-231 breast it was 101%; in the test on RXF 393 renal it was 93.7%; with SF-268 CNS, 84.4%; with SF-295 CNS it was 89.8%. Also, the growth in the test on SF-539 CNS was 89.2%; in the test with UACC-257 melanoma, 111%; in the test with M14 melanoma, 108%; in the test on HCT-15 colon it was 90.1%; in the test with HT29 colon, 88.8%; in the test with SNB-75 CNS, 87.7%. For the same molecule, the growth in the test with SNB-19 CNS is 86.6%; in the test on U251 CNS it was 97.3%; in the test on PC-3 prostate it was 95%; in the test with SK-MEL-5 melanoma, 95.3%; in the test with UACC-62 melanoma, 85.6%; in the test on LOX IMVI melanoma it was 99%. Further, the growth with SK-MEL-28 melanoma is 113%.

`C[C@]12CCC(=O)C[C@H]1CC[C@@H]1[C@@H]2CC[C@@]2(C)[C@H]1CC[C@]2(O)C(=O)CO`: the growth in the test on DU-145 prostate is 108%; with K-562 leukemia, 114%; with MDA-MB-231 breast it was 99.6%; with RXF 393 renal, 108%; with SF-268 CNS it was 96%; in the test on SF-295 CNS it was 113%. For the same molecule, the growth in the test on SF-539 CNS was 103%; in the test on UACC-257 melanoma, 129%; in the test on HCT-15 colon it was 104%; with HT29 colon, 99.4%; in the test on SNB-75 CNS it was 94.4%; with SNB-19 CNS, 108%. Further, the growth was 121% in the test with U251 CNS; 102% with PC-3 prostate; 104% with SK-MEL-5 melanoma; 102% in the test with UACC-62 melanoma; 108% in the test with SK-MEL-28 melanoma.

As for `Clc1ccc(/C=N\N=c2\scc(-c3ccc(Cl)cc3)n2/N=C/c2ccc(Cl)cc2)cc1`, the growth in the test with DU-145 prostate is 105%; in the test on MALME-3M melanoma, 100%; in the test on MDA-MB-231 breast it was 101%; in the test on RXF 393 renal, 108%; with SF-268 CNS, 97.8%; in the test on SF-295 CNS, 109%. The growth was 96.1% in the test on SF-539 CNS; 77.9% in the test with UACC-257 melanoma; 111% with HCT-15 colon; 76.5% in the test on HT29 colon; 91.6% with SNB-75 CNS; 90% with SNB-19 CNS. The growth was 97.6% in the test on U251 CNS; 102% in the test with PC-3 prostate; 106% in the test with SK-MEL-5 melanoma; 98.7% in the test on UACC-62 melanoma; 109% with LOX IMVI melanoma; 106% with SK-MEL-28 melanoma.

`CC(=O)c1ccc2c(c1)CCN2`: the growth is 104% with DU-145 prostate; 111% with K-562 leukemia; 96.1% in the test on MDA-MB-231 breast; 107% in the test on RXF 393 renal; 98.9% in the test on SF-268 CNS; 125% in the test with SF-295 CNS. For the same molecule, the growth is 101% in the test on SF-539 CNS; 104% in the test with UACC-257 melanoma; 105% in the test with HCT-15 colon; 101% in the test on HT29 colon; 93.1% in the test with SNB-75 CNS; 98.3% in the test with SNB-19 CNS. Further, the growth was 97.1% with U251 CNS; 98.6% in the test on PC-3 prostate; 105% in the test with SK-MEL-5 melanoma; 102% with UACC-62 melanoma; 109% in the test on SK-MEL-28 melanoma.

In the case of `COc1ccc(-c2nnc(-c3ccc4c(c3)nc(-c3ccccc3)n4C3CCCCC3)o2)cc1`, the growth was 71.7% with DU-145 prostate; 69.4% in the test with MALME-3M melanoma; 72.9% in the test with MDA-MB-231 breast; 97.3% in the test with RXF 393 renal; 71.2% with SF-268 CNS; 53.2% with SF-295 CNS. Also, the growth in the test on SF-539 CNS is 88.1%; with UACC-257 melanoma, 67.4%; in the test with M14 melanoma, 38.9%; in the test with HCT-15 colon, 41.9%; in the test on HT29 colon it was 34.9%; in the test on SNB-75 CNS it was 98.7%. The growth in the test with SNB-19 CNS is 86%; in the test on U251 CNS it was 71.3%; with PC-3 prostate, 18.5%; in the test with SK-MEL-5 melanoma, 24.9%; in the test with UACC-62 melanoma, 43.7%; with LOX IMVI melanoma it was 36.9%. The growth in the test on SK-MEL-28 melanoma is 88.5%.

As to `O=C1CSC(c2ccccc2)N1c1ccccc1` (configuration not stated), the growth with DU-145 prostate is 107%; in the test on K-562 leukemia, 107%; in the test on MDA-MB-231 breast it was 103%; in the test on RXF 393 renal, 95.8%; in the test with SF-268 CNS it was 105%; with SF-295 CNS, 96.6%. For the same molecule, the growth in the test on SF-539 CNS was 108%; in the test on UACC-257 melanoma, 101%; in the test with M14 melanoma it was 99.5%; with HCT-15 colon it was 98.9%; in the test on HT29 colon it was 116%; in the test on SNB-75 CNS it was 99.5%. Moreover, the growth in the test with SNB-19 CNS was 99.1%; in the test on U251 CNS, 102%; with PC-3 prostate, 91.4%; in the test on SK-MEL-5 melanoma it was 98.1%; in the test with LOX IMVI melanoma, 97.7%; in the test with SK-MEL-28 melanoma it was 106%.

Regarding `COc1cc(NC(=O)c2cc(O)c(CC=C(C)C)c(O)c2)cc2c1O[C@]1(C)CC[C@@H](O)C(C)(C)[C@H]1C2`, the growth was 42.8% in the test with DU-145 prostate; 43.9% in the test on MALME-3M melanoma; 32.8% in the test on MDA-MB-231 breast; -23.6% (active) with RXF 393 renal; 42% with SF-268 CNS; -49.6% (active) with SF-295 CNS. For the same molecule, the growth is -34.6% (active) with SF-539 CNS; 36.3% in the test with UACC-257 melanoma; 34.3% with HCT-15 colon; 5.24% (active) with HT29 colon; -7.48% (active) with SNB-75 CNS; 44.9% with SNB-19 CNS. Further, the growth with U251 CNS was 13.4%; in the test with PC-3 prostate it was 21.5%; in the test on SK-MEL-5 melanoma, -20.3% (active); in the test with UACC-62 melanoma, -13.3% (active); in the test on LOX IMVI melanoma, 12.7%; in the test on SK-MEL-28 melanoma, 18.8%.

As for `CC1(C)N=C(N)N=C(N)N1c1cccc(CN)c1`, the growth is 109% in the test on DU-145 prostate; 116% in the test with K-562 leukemia; 98.8% in the test with MDA-MB-231 breast; 103% in the test with RXF 393 renal; 101% with SF-268 CNS; 94.7% in the test on SF-295 CNS. Besides, the growth with SF-539 CNS was 99.3%; in the test with UACC-257 melanoma, 86.5%; in the test on M14 melanoma, 96.7%; in the test with HCT-15 colon, 97.8%; in the test with HT29 colon it was 95.7%; with SNB-75 CNS, 73.6%. The growth with SNB-19 CNS is 100%; in the test with U251 CNS, 98.9%; with PC-3 prostate it was 87.3%; in the test on SK-MEL-5 melanoma it was 109%; in the test with LOX IMVI melanoma, 89.2%; in the test on SK-MEL-28 melanoma, 106%.
